From PubChem
In the library only some 3.6% were active in any assay of this set; here they are far more common.
mHTT CaM bind – inhibitors of human mutant huntingtin-calmodulin interaction; P42858; AID 1671202; inhibition, % at 15 µM; 3.6% of 190,000 active; AlphaScreen His-mHTT/GST-CaM binding, luminescence
Pf apPOL inh – Pf-apPOL DNA polymerase inhibition; Recombinant Pf-apPOL, molecular beacon fluorescence, 1.5 h; inhibition, % at 10 µM; 0.25% of 210,000 active; AID 1794808
Large screens that a line does not name were inactive; ! = repeats disagree. Rule as the data show it: active = inhibition above about 50%; inactive = the rest.

Nc1ccc(-c2nc3ccccc3n2CCCOc2ccccc2)cc1	mHTT CaM bind 51
O=C(Nc1ccc2nc(-c3ccco3)c(-c3ccco3)nc2c1)NC1CC1	mHTT CaM bind 99
COc1cc(C(O)CO)ccc1O (centres undefined)	none (no result: mHTT CaM bind)
COc1ccc(C(=O)Nc2nc(CC(=O)Nc3ccc4c(c3)OCCO4)cs2)cc1	none
COc1cccc(-c2noc(C3CCCN3C(=O)NCc3ccc(C)cc3)n2)c1 (centres undefined)	none
CCCCOc1ccc2c(C)cc(=O)oc2c1I	none
CC(NC(=O)c1cc(-c2ccccc2)cn1C)c1cccnc1 (centres undefined)	none
COc1cc(C2=N/C(=C\c3c(F)cccc3Cl)C(=O)O2)cc(OC)c1OC	none
CCN(CCCNC(=O)c1ccc2c(c1)NC(=O)C1CCCN21)Cc1ccccc1 (centres undefined)	Pf apPOL inh 50
CCOc1cc(C2NC(C(=O)O)CS2)ccc1OC (centres undefined)	none
O=C(Nc1ccc(S(=O)(=O)Nc2nccs2)cc1)c1cccc(NC(=O)C(F)(F)F)c1	none
CN(C)C(=O)c1csc(N2CCN(c3cccc(Cl)c3)CC2)n1	mHTT CaM bind 53
O=C(c1ccc2c(c1)C1C=CCC1C(c1ccc(Cl)cc1)N2)N1CCOCC1 (centres undefined)	mHTT CaM bind 83
N#C/C(=C\c1ccco1)c1nc2ccccc2[nH]1	none
COc1cc(-c2ccc(/C=C(\C#N)c3nc4ccc(C)cc4[nH]3)o2)c(OC)cc1Cl	none
COc1ccc(NC(=O)c2ccc(Br)o2)cc1Cl	none
CCS(=O)(=O)NC1CCN(c2ccccc2C(=O)N2CCC(C)CC2)CC1	none
CCCN1C(=O)Cc2cc(C(=O)N3CCN(c4cccc(C)c4C)CC3)ccc21	mHTT CaM bind 55
Cc1ccc(NC(=O)NCC(C)N2CCCC2)cc1Cl (centres undefined)	none
CC(=O)Nc1ccc(-c2noc(C3CCN(C(=O)Cc4cccc(F)c4)CC3)n2)cc1	none
O=C(CCc1cc2ccccc2[nH]c1=O)N1CCCC1	none
COc1ccc([C@@H]2C[C@H](c3ccccc3)Oc3cc4c(cc32)OCO4)cc1	mHTT CaM bind 60!
Cc1cccc(N2CCN(C(=O)c3ccc(-c4cccnc4)nc3)CC2)c1C	mHTT CaM bind 64
COc1cc(/C=c2\sc3nc(=O)c(C)nn3c2=O)ccc1OCc1ccccc1	none
CSc1cc(-c2cccs2)[nH]c(=O)c1C#N	none (no result: mHTT CaM bind)
Cc1ccc(NC(=O)N2CC3CCCN3c3ccccc32)cc1C (centres undefined)	mHTT CaM bind 84
COc1cc([N+](=O)[O-])ccc1N=Cc1nc(-c2ccc(Cl)cc2)oc1O	none
COc1ccc(S(=O)(=O)Nc2ccccc2C)cc1OC	none
CNC(=O)N1CCCC(c2cccc(C(=O)NCc3ccc(C(F)(F)F)cc3)c2)C1 (centres undefined)	mHTT CaM bind 64
COc1ccc(-c2ccc(CN3C(CC(C)C)C(=O)N(Cc4cn(Cc5ccco5)nn4)CCS3(=O)=O)cc2)cc1OC (centres undefined)	none
COc1ccc(-c2noc(C3(NC(=O)COc4ccccc4)CCCCC3)n2)cc1	none
O=C(NCc1ccc2c(c1)OCO2)C1c2ccccc2CCN1C(=O)c1ccccc1 (centres undefined)	none
O=C(Cn1c(-c2nnco2)cc2ccccc21)NCc1ccco1	mHTT CaM bind 69
COc1cc(C)nc2ccc(NC(=O)Nc3ccc(Cl)cc3)cc12	none
COc1cccc(Nc2nc(-c3ccccc3)cs2)c1	mHTT CaM bind 62
Cc1c(C(=O)Nc2cccc(C(F)(F)F)c2)oc2ccc(S(=O)(=O)N3CCCC3)cc12	none
Cc1[nH]c2ccccc2c1C(=O)CN1CCCC1	mHTT CaM bind 59
COc1ccc2[nH]cc(CCN3CC(C(=O)Nc4nnc(C(C)(C)C)s4)CC3=O)c2c1 (centres undefined)	none
COc1ccc(-n2cc(C(=O)N3CCN(c4ccc(F)cc4)CC3)c3ccccc3c2=O)cc1	mHTT CaM bind 78
COc1ccc(-c2[nH]c3ccccc3c2SCCNC(=O)C23CC4CC(CC(C4)C2)C3)cc1	none
O=C(O)C1Nc2c(Cl)cc(Cl)c(Cl)c2C2C=CCC12 (centres undefined)	mHTT CaM bind 96 (no result: Pf apPOL inh)
Cn1cc([N+](=O)[O-])c(C(=O)Nc2ccc3c(c2)C(=O)NC3=O)n1	none
NC(=O)Cn1cnc2sc3c(c2c1=O)CCCC3	none
Cc1cccc(C(=O)Nc2ccc3ncnc(N4CCCCC4)c3c2)c1	none
CCc1ccc(C2CC(c3ccccc3Cl)n3nc(N)nc3N2)cc1 (centres undefined)	none
CC1=C(C(=O)Nc2ccccn2)C(c2ccccc2)C2=C(CCCC2=O)N1 (centres undefined)	Pf apPOL inh 52
COc1ccc2c(c1)C1C=CCC1C(C(=O)O)N2 (centres undefined)	mHTT CaM bind 100
CC1(C)CC2CC(C)(CN2C(=O)c2ccco2)C1 (centres undefined)	none
CCCCC[C@@H](C)N1C[C@H](COCc2ccccc2)Oc2cc(N3CC[C@@H](O)C3)ccc2S1(=O)=O	mHTT CaM bind 58
O=C1NC(=O)c2cc(N3Cc4ccccc4C3)ccc21	mHTT CaM bind 79
COc1ccc(C)cc1NC(=O)C(NS(=O)(=O)c1cccs1)C(C)C (centres undefined)	none
Cc1nc(C(F)(F)F)ccc1C(=O)N1CCN(c2nc3ccc(Cl)cc3s2)CC1	none (no result: mHTT CaM bind)
COc1ccc(Br)cc1/C=C1/SC(=Nc2ccccc2)NC1=O	none
O=C(Nc1ccc(F)cc1)C1CC(=O)N(CCc2c[nH]c3ccc(Cl)cc23)C1 (centres undefined)	mHTT CaM bind 55
Nc1cccc2c1NC(c1ccc(Cl)cc1)C1CCCC21 (centres undefined)	mHTT CaM bind 90.3
Cc1cccc(-c2noc(C3CCCN3C(=O)COc3ccccc3)n2)c1 (centres undefined)	none
O=C(c1ccc(OCC2CCCN2C(=O)Cc2ccc(F)cc2)cc1)N1CCCC1 (centres undefined)	none
Cc1ccc(C2=N/C(=C\c3ccc(Br)cc3)C(=O)O2)cc1[N+](=O)[O-]	none
CCOC(=O)C1CCN(C(=O)C2CCN(Cc3c(C)n(CC)c4ccccc34)CC2)CC1	none
Cc1nc(C(=O)NCCc2ccc(Cl)cc2)c(C)n1C1CCN(S(C)(=O)=O)CC1	mHTT CaM bind 61.2
CCOc1ccc(N=C2SC(C(=O)Nc3cccc(Cl)c3)CC(=O)N2C)cc1 (centres undefined)	none
CCC(=O)NCc1nc2c(n1C)CN(S(=O)(=O)c1cnn(CC)c1)CC2	none
Cc1ccc(S(=O)(=O)N2CCC(=O)N([C@H](COCc3cccc(C)c3)Cc3ccccc3)CC2)cc1	none
O=C(NCc1cccs1)N(CCc1cccs1)Cc1cccnc1	none
CCSc1nc(=O)n(Cc2ccccc2)c2c1CCC2	none
CCCN1C(=O)c2cccnc2Sc2cc(C(=O)N3CCCCC3)ccc21	none
CC(C)(C)C(=O)N1CCN(Cc2ccc3c(c2)OCO3)CC1	none (no result: mHTT CaM bind)
CCCC(=O)Nc1ccc(NC(=O)c2ccc(I)cc2)cc1	none
CC(C)CN1CCn2cc(C(=O)N3CCN(c4cccc(Cl)c4)CC3)nc2C1	mHTT CaM bind 85.8
Cc1ccsc1C(=O)N1CCCCC1CCN1CCOCC1 (centres undefined)	none
COc1ccc(CN2CCc3nc(N4CCN(c5ncccn5)CC4)ncc3C2)c(OC)c1	mHTT CaM bind 100
Cc1cccc(C)c1NC(=O)C1CC=CCC1C(=O)O (centres undefined)	none
COc1cc(NC(=O)/C=C/c2ccccc2)c2ncccc2c1	none
COc1cc(CNC(=O)CN(C)C(=O)c2c[nH]c3ccccc23)cc(OC)c1OC	none
O=C1OC(c2ccccc2Br)=N/C1=C/c1ccccc1[N+](=O)[O-]	none
COc1ccc(NC(=O)N2CCc3nc[nH]c3C2)c(OC)c1	Pf apPOL inh 73.1
COc1cccc2cc(-c3nc4ccccc4[nH]3)c(=N)oc12	Pf apPOL inh 75
